HT1080-NT tox – qHTS for induction of synthetic lethality in tumor cells producing 2HG: qHTS for the HT-1080-NT fibrosarcoma cell line; HT-1080-NT fibrosarcoma viability, CellTiter-Glo ATP luminescence, 48 h; Potency, µM (doses to about 46.1 µM), for the others: at the top dose activity, negative = less viability, most hits filed as cytotoxic; actives 1.6% (n = 360,000);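 also: NT is the 2HG producing partner of a matched IDH1 knockdown line; potency is read from the fitted curve at half-maximal effect; 0% = DMSO-treated cells and -100% = media-only wells without cells; nearly all actives have a fitted effect of over 55% in size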
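A 48-hour cytotoxicity screen used HT-1080-NT cells plated 2 hours before compound delivery. ATP-based CellTiter-Glo luminescence measured viability, normalized to DMSO and no-cell controls.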
HT1080 IDH1KD tx – qHTS for induction of synthetic lethality in tumor cells producing 2HG: qHTS for the HT-1080-IDH1KD cell line | HT-1080 IDH1 knockdown viability, ATP luminescence, 48 h | Potency, µM (doses to about 46.1 µM), for the others: top-dose activity, negative = toxicity, usual class: cytotoxic | actives 2% (n = 360,000);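 also: potency is read from the fitted curve at half-maximal effect; 0% = DMSO wells and -100% = cell-free medium wells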
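Viability of IDH1-knockdown HT-1080 fibrosarcoma cells was assessed by CellTiter-Glo after 48 h at 37 °C with titrated compound; concentration-effect curves were classified by fit quality and response size.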
DT40 TDP1 no CPT – qHTS for Inhibitors of human tyrosyl-DNA phosphodiesterase 1 (TDP1): qHTS in cells in absence of CPT. DT40 Tdp1-/- hTDP1 cells, no CPT, ATP luminescence, 48 h. Potency, µM (top dose mostly 46.2 µM), inactives show top-dose activity change, negative = growth inhibition, hits mostly inhibitors. actives 15% (n = 420,000); also: potency is read from the fitted curve at half-maximal effect; nearly all actives have a fitted effect of over 55% in size
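Cells were dispensed at 400 per well, compounds added by pin tool, plates incubated ≥48 hr at 37 °C, then CellTiter-Glo added for 30 min at room temperature before luminescence reading. Line: DT40 Tdp1-/- complemented with hTDP1; camptothecin omitted.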
IL-1B inflam inh – qHTS for Inhibitors of Inflammasome Signaling: IL-1-beta AlphaLISA Primary Screen. activity change, % at 57.5 µM. actives 4.7% (n = 360,000). THP-1 LPS/ATP IL-1B secretion, AlphaLISA, 16 h; hits give low values; in the data active = activity change below about -50%; inconclusive = mostly about -30% to -49%
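THP-1 cells pretreated 1 hr with compounds (up to 57.5 uM final), then stimulated with LPS (250 ng/mL final) plus ATP (1.25 mM final); secreted IL-1B measured by AlphaLISA after 16 hr, decreased signal indicating inhibition.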
TDP1 cell CPT – qHTS for Inhibitors of human tyrosyl-DNA phosphodiesterase 1 (TDP1): qHTS in cells in presence of CPT. actives 12% (n = 420,000). Potency, µM (series often up to 46.2 µM), for inactives: at the highest dose activity change, negative = growth inhibition, actives largely listed as inhibitors. chicken DT40 Tdp1-/-;hTDP1 cells + 20 nM CPT, ATP luminescence, 48 h; also: potency is read from the fitted curve at half-maximal effect; nearly all actives have a fitted effect of over 55% in size
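Chicken DT40 Tdp1-/- cells complemented with human TDP1, 400 cells/well, exposed to compounds plus 20 nM camptothecin for at least 48 h at 37 C; viability read as ATP content by CellTiter-Glo luminescence.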
Starred values were filed as active, the others as inactive; u = inconclusive; x = not tested or not shown; [ ] = another dose, or the depositor's remark. Shown are actives, neighbours in structure and some others; about 19% of the full set was active somewhere. Unless noted, calls follow the shape of the dose curve; as a rule, active = well fitted curve in the direction sought with a large enough effect; inconclusive = small, poorly fitted or top-dose-only effect, or another doubt; inactive = no such curve, though single readings can be large; an effect the other way counts as inactive or inconclusive. Unless noted, % is scaled to controls: 0 for no effect and ±100 for the full control effect.

SMILES | HT1080-NT tox | HT1080 IDH1KD tx | DT40 TDP1 no CPT | IL-1B inflam inh | TDP1 cell CPT
O=CNc1cc(-c2ccc(C(=O)NC3CC3)cc2)cn2c(-c3ccc(F)cc3)cnc12 | u | 8.2µM* | 23µM* | -78* | 23µM*
CCOc1ccccc1CNC(=O)CCCN1C(=O)CCn2nc(-c3cccn3C)cc21 | x | x | u | x | 18µM*
O=C(CCNC(=O)c1ccccc1Cl)Nc1nc(-c2ccc(F)cc2)cs1 | 3% | 1% | u | -69* | u
Fc1cccc(Nc2nc(N3CCOCC3)nc(N3CCOCC3)n2)c1 | 0% | -9% | -26% | u | 18µM*
CN(C)c1cc(N/N=C/c2ccc(Cl)cc2)nc(N(C)C)n1 | -18% | -15% | 18µM* | -3 | u
CN(C)CCNC(=O)c1c(CSc2ccc(Cl)cc2)noc1C(=O)NCc1ccccc1 | 7% | 9% | 16µM* | -4 | 18µM*
CCc1nc(OCc2ccccc2)c2sc3nc4c(cc3c2n1)COC(C)(C)C4 | 14% | 7% | u | -8 | 29µM*
Cc1ccc(C)c(NC(=O)CCN2CCN(CCO)CC2)c1 | -2% | -5% | 5% | -5 | 0%
O=C(NCCCn1ccnc1)c1sc2cccc(F)c2c1Cl | 5%[9.24 µM] | -4% | u | -12 | -23%
COc1ccc(C(C)(NC(C)=O)c2nc(-c3ccc(F)c(Cl)c3)cs2)cc1 (stereo unspecified) | u | u | 23µM* | -27 | 18µM*
CCOC(=O)c1cnc(-n2nc(C)cc2C)nc1Nc1cccc(C(=O)O)c1 | 0% | 0% | -22% | 15 | -10%
COc1ccc(CN(C)C(=O)c2ccccc2OCc2c(C)noc2C)c(OC)c1 | -1% | -1% | -17% | 34 | -14%
Cc1[nH]c2ccccc2c1C(C#N)(C#N)C1C(=O)c2ccccc2C1=O | 18µM* | 26µM* | 2.1µM* | 0 | 2.1µM*
COC(=O)c1sc(NC(=O)c2ccco2)nc1C | 5% | -5% | u | 14 | u
COc1ccc(-c2cc(C(F)(F)F)nc(N3CCN(C)CC3)n2)cc1 | u | u | 16µM* | -65* | u
CCOC(=O)C1CCN(C(=O)c2cccc(NS(=O)(=O)c3ccc(F)c(F)c3)c2)CC1 | 15% | 2% | -12% | -101* | -10%
CCOC(=O)C(=O)Nc1nc(-c2ccc3c(c2)CCN3C(=O)C2CC2)c(C)s1 | 16% | 21% | 14% | -1 | -2%
CCCN1C/C(=C/c2cccc([N+](=O)[O-])c2)C(=O)/C(=C/c2cccc([N+](=O)[O-])c2)C1 | -5% | 23µM* | 0.65µM* | -94* | 1µM*
CC(C)CCNC(=O)C(c1ccco1)N(Cc1ccc(F)cc1)C(=O)c1snc(C(N)=O)c1N (stereo unspecified) | -18% | -9% | u | -16 | u
COC(=O)Nc1ccc(S(=O)(=O)N2CCC(C(=O)N3CCCC(C)C3)CC2)cc1 (stereo unspecified) | -4% | -15% | u | 23 | u
O=C(NC1CC1)C1CC(=O)N(c2ccc(F)cc2)C1 (stereo unspecified) | 8% | 17% | 3% | 2 | 0%
Cc1cccc(N=C2NC(=O)/C(=C/c3cccn3C)S2)c1 | -16% | -28% | 18µM* | 7 | u
COc1ccc(C(=O)Nc2cccc(NC(=O)c3ccc(OC)c(OC)c3)n2)cc1OC | -28% | -17% | 7.3µM* | -22 | 8.2µM*
Cc1cccnc1NC(=O)Nc1cccc(F)c1 | 17% | 7% | -19% | 0 | -8%
CC(=O)Nc1ccc2c(c1)ncn2C | 17% | 16% | 1% | 2 | -10%
SMILES | HT1080-NT tox | HT1080 IDH1KD tx | DT40 TDP1 no CPT | IL-1B inflam inh | TDP1 cell CPT
COc1ccc(C(=O)N2CCc3cc(OC)c(OC)cc3C2c2cccc([N+](=O)[O-])c2)cc1OC (stereo unspecified) | -20% | -19% | 18µM* | u | u
Cc1ccc(C)c(N2CCN(C(C(=O)NC3CCCC3)C(C)C)CC2)c1 (stereo unspecified) | -3% | 3% | 21µM* | -15 | 18µM*
CC(=O)C1=C(O)C(=O)N(c2ccc(O)cc2)C1c1ccccc1[N+](=O)[O-] (stereo unspecified) | 0% | -5% | -7% | 9 | -5%
CC(C)NC(=O)c1ccc2c(=O)n(CC3CCCO3)c(=S)[nH]c2c1 (stereo unspecified) | 2% | 0% | -25% | 16 | 3%
O=C(/C=C/c1ccco1)NC(=S)Nc1cc(C(F)(F)F)ccc1N1CCOCC1 | 20% | -7% | u | -19 | -20%
COc1ccc(C(=O)NCC(=O)OCc2ccc(F)cc2Cl)cc1OC | 10% | 1% | u | 0 | -1%
COc1cccc(C2C(C(=O)Nc3ccc(Cl)cc3)=C(C)Nc3nc4ccccc4n32)c1OC (stereo unspecified) | x | x | u | x | 21µM*
O=S(Cc1ccc(Br)cc1)Cc1nnc(SCc2c(F)cccc2Cl)n1-c1ccccc1 (stereo unspecified) | -5% | -24% | 9.2µM* | -62* | 15µM*
COCCn1c(=O)c(-c2cccs2)nc2cnc(N(C)C)nc21 | x | x | 3% | x | 6%
CCN(Cc1cccc(S(=O)(=O)O)c1)c1ccc(C(=C2C=CC(=[N+](CC)Cc3cccc(S(=O)(=O)O)c3)C=C2)c2ccc(O)cc2S(=O)(=O)O)cc1 | x | x | -86% | x | -93%
Cc1ccc2cc(CN(CC3CCCO3)S(=O)(=O)c3ccc4c(c3)OCCO4)c(=O)[nH]c2c1C (stereo unspecified) | 5% | 10% | 21µM* | -5 | 18µM*
COC(=O)[C@@]12C[C@@H](CC(=O)NCc3ccc(OC)c(OC)c3)C(=O)N(CCc3ccc(OC)c(OC)c3)C1=CCC(C)(C)C2 | -24% | 3% | 15µM* | -28 | 16µM*
COc1cccc(C(NC(C)=O)c2nc(-c3ccc(F)c(Cl)c3)cs2)c1 (stereo unspecified) | -6% | -13% | -25% | -23 | -14%
C/C(=N\NC(=O)c1c([N+](=O)[O-])c(C)nn1C)c1ccc(NC(=O)C2CCCC2)cc1 | 0.46µM* | 0.33µM* | 0.18µM* | 106 | 0.16µM*
O=C(COc1ccccc1)NCC(c1ccco1)N1CCN(c2ccccc2)CC1 (stereo unspecified) | 1% | 0% | -10% | -9 | u
COC(=O)c1ccccc1NC(=O)COC(=O)c1ccco1 | 5% | 2% | -6% | 9 | 7%

High-throughput results from PubChem.
